From PubChem BioAssay

molecular target: Calmodulin-1 (Homo sapiens) (UniProt P0DP23); assay: calcium-bound CALM1 binders on microarrays, profiling panel, artefact control for SMM control-protein annotation, biochemical, small-molecule microarray, Cy5-labelled CALM1, plus calcium (AID 1112); settings: Cy5-CALM1 binding fluorescence, higher = more signal;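 further: score merges spot fluorescence with signal to noise from triplicate slides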

| Compound | composite z-score |
| --- | --- |
| CC#CCOCCC=C1c2ccccc2[C@@H](OC)[C@@H]1C | -1.18 |
| C#CCCCON=C1C[C@@H](O)[C@@H](O)[C@@H]2[C@@H]3C(=O)N(C[C@@H]4CCCO4)C(=O)[C@@H]3CC[C@H]12 | -0.0973 |
| O=C1[C@H]2[C@H]3[C@H](O)[C@H](O)CC(=NO[C@@H]4O[C@H](CO)[C@@H](O)[C@H](O)[C@H]4O)[C@H]3CC[C@H]2C(=O)N1c1ccc(F)cc1F | -1.2 |
| CCCNC(=O)OC[C@H]1O[C@H](CCON=C2C[C@@H](O)[C@@H](O)[C@@H]3[C@@H]4C(=O)N(CC)C(=O)[C@@H]4CC[C@@H]23)C=C[C@@H]1Oc1ccc(OC)cc1 | -0.795 |
| CC(C)=CCCC(C)=CCON=C1C[C@@H](O)[C@@H](O)[C@@H]2[C@@H]3C(=O)N(c4cccc(Oc5ccccc5)c4)C(=O)[C@@H]3CC[C@H]12 | 0.321 |
| COc1ccc(OC[C@@H](CO)OC)cc1 | -0.671 |
| COc1ccc(OC[C@H]2CN3[C@@H](CC[C@@H](C)[C@@H]3c3ccc(Br)cc3)C(=O)O2)cc1 | -0.855 |
| Cc1ccc(S(=O)(=O)N[C@@H]2COC(=O)CC=C[C@@H](C)[C@H](NS(=O)(=O)c3ccc(C)cc3)COC(=O)[C@H](C)NC(=O)CC=C[C@H]2C)cc1 | -0.951 |
| CC(C)CON=C1C[C@@H](O)[C@@H](O)[C@@H]2[C@@H]3C(=O)N(C(C)(C)C)C(=O)[C@@H]3CC[C@@H]12 | -2.27 |
| CCOC(=O)CCN1C(=O)[C@H]2[C@H]3[C@H](O)[C@H](O)CC(=O)[C@@H]3CC[C@H]2C1=O | -0.135 |
| CCOC(=O)[C@H](CC(C)C)NC(=O)CCC1CC(OC(=O)NCc2ccc3c(c2)OCO3)CC2(CCCC(COC(=O)NCCC(C)C)O2)O1 (some centres not stated) | -0.365 |

test system: not listed separately; assay: small-molecule microarray binders of probe aWnt5a, primary screen, biochemical, biotinylated probe, 635/667 nm fluorescence (AID 1113); settings: higher = more signal;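 further: score merges 667 nm fluorescence intensity with signal-to-noise per printed feature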

| Compound | composite z-score |
| --- | --- |
| O=C1C[C@@H](O)[C@@H](O)[C@@H]2[C@@H]3C(=O)N(c4ccc(F)cc4F)C(=O)[C@@H]3CC[C@H]12 | -0.0718 |
| Cc1cc(C)c(-c2cc([C@H](C)ON=C[C@@H](C)[C@H](OCc3ccccc3)C(C)C)on2)c(C)c1 | -0.0403 |
| CCN1C(=O)[C@H]2[C@H]3[C@H](O)[C@H](O)CC(=NOCC=C(C)CCC=C(C)C)[C@@H]3CC[C@H]2C1=O | -0.087 |
| CC(CCC(=O)OC[C@H]1O[C@H](C#Cc2ccccc2)C=C[C@@H]1Oc1ccc(C)cc1)=NOC[C@@H](C)[C@H](OCc1ccccc1)C(C)C | -0.0573 |
| CCOC(=O)CCN1C(=O)[C@H]2[C@H]3[C@H](O)[C@H](O)CC(=NO[C@@H]4O[C@H](CO)[C@@H](O)[C@H](O)[C@H]4O)[C@H]3CC[C@H]2C1=O | -0.0286 |
| CC1(C)O[C@H]2OC([C@H](O)CON3C(=O)c4ccccc4C3=O)[C@H](O)[C@H]2O1 (some centres not stated) | -0.109 |
| CC(CCN1CCc2nc(-c3ccccc3)c(-c3ccccc3)cc2C1)=NO[C@H](C)c1cn([C@H](CO)Cc2ccccc2)nn1 | -0.0242 |
| CON=C(C)CCN1CCCc2nc(C)c(C)cc21 | -0.0405 |
| CC(=O)OC[C@H]1O[C@@H](ON=C(C)CCC(=O)OC[C@H]2O[C@H](C#Cc3ccccc3)C=C[C@@H]2Oc2ccc(C)cc2)[C@H](OC(C)=O)[C@@H](OC(C)=O)[C@@H]1OC(C)=O | -0.0735 |
| CCN1C(=O)[C@H]2[C@H]3[C@H](O)[C@H](O)CC(=NO[C@H](C)c4cn([C@H](CO)Cc5ccccc5)nn4)[C@@H]3CC[C@H]2C1=O | -0.0573 |
| CC(=O)OC[C@H]1O[C@@H](ON=C(C)C)[C@H](OC(C)=O)[C@@H](OC(C)=O)[C@@H]1OC(C)=O | -0.0459 |
| CC(C)CON=C1C[C@@H](O)[C@@H](O)[C@@H]2[C@@H]3C(=O)N(c4ccc(F)cc4F)C(=O)[C@@H]3CC[C@@H]12 | -0.0368 |
| C=C(C)C(=O)OC[C@H]1CN2[C@@H](CC[C@@H](C)[C@@H]2c2ccc(Br)cc2)C(=O)O1 | -0.178 |
| CC(CCN1CCCc2nc(C)c(C)cc21)=NOC[C@@H](O)COCc1ccco1 | 0.937 |
| O=C1C=C[C@@H](O)[C@@H]2[C@@H]3C(=O)N(Cc4ccc5c(c4)OCO5)C(=O)[C@@H]3CC[C@@H]12 | -0.147 |
| CC(C)(C)N1C(=O)[C@H]2[C@H]3[C@H](O)[C@H](O)CC(=NOC[C@@H](O)COCc4ccco4)[C@@H]3CC[C@H]2C1=O | -0.0685 |
| C=CC[C@@H]1C=CC(ON=C(C)C)[C@@H](CO)O1 (some centres not stated) | -0.0701 |
| CCC1=NOC(CCC2CC(OC(=O)NCc3cccc4c3OCO4)CC3(CCCC(COC(=O)NCCc4ccc(Cl)cc4)O3)O2)C1 (configuration not stated) | -0.142 |

| Compound | composite z-score |
| --- | --- |
| C#CCCCON=C1C[C@@H](O)[C@@H](O)[C@@H]2[C@@H]3C(=O)N(C4CCCCC4)C(=O)[C@@H]3CC[C@@H]12 | -0.0685 |
| CC(=O)OC[C@H]1O[C@H](CC=NOC[C@@H](O)COCc2ccco2)C=C[C@@H]1OC(C)=O | -0.102 |
| CC(C)=NOC(C)CN1CCCc2nc(C)c(C)cc21 (configuration not stated) | -0.0718 |
| CCOC(=O)[C@H](Cc1ccccc1)NC(=O)CCC1CC(OC(=O)NCc2cccc3ccccc23)CC2(CCCC(COC(=O)NCC3CCCCC3)O2)O1 (some centres not stated) | -0.0445 |
| O=C1C[C@H](c2ccccc2)[C@H](c2ccc(Br)cc2)O1 | -0.129 |
| COC(=O)[C@H](C)NC(=O)CCC1CC(OC(=O)NCCc2ccc(F)cc2)CC2(CCCC(COC(=O)NCC3CCCCC3)O2)O1 (some centres not stated) | -0.1 |
| CN1CCc2nc(-c3ccccc3)c(-c3ccccc3)cc2C1 | -0.0239 |
| CC#CCOCCC=C1c2ccccc2[C@@H](OC)[C@@H]1C | -0.0977 |
| C#CCCCON=C1C[C@@H](O)[C@@H](O)[C@@H]2[C@@H]3C(=O)N(C[C@@H]4CCCO4)C(=O)[C@@H]3CC[C@H]12 | -0.096 |
| O=C1[C@H]2[C@H]3[C@H](O)[C@H](O)CC(=NO[C@@H]4O[C@H](CO)[C@@H](O)[C@H](O)[C@H]4O)[C@H]3CC[C@H]2C(=O)N1c1ccc(F)cc1F | -0.0088 |
| CCCNC(=O)OC[C@H]1O[C@H](CCON=C2C[C@@H](O)[C@@H](O)[C@@H]3[C@@H]4C(=O)N(CC)C(=O)[C@@H]4CC[C@@H]23)C=C[C@@H]1Oc1ccc(OC)cc1 | -0.141 |
| CC(C)=CCCC(C)=CCON=C1C[C@@H](O)[C@@H](O)[C@@H]2[C@@H]3C(=O)N(c4cccc(Oc5ccccc5)c4)C(=O)[C@@H]3CC[C@H]12 | -0.148 |
| COc1ccc(OC[C@@H](CO)OC)cc1 | -0.244 |
| COc1ccc(OC[C@H]2CN3[C@@H](CC[C@@H](C)[C@@H]3c3ccc(Br)cc3)C(=O)O2)cc1 | -0.176 |
| Cc1ccc(S(=O)(=O)N[C@@H]2COC(=O)CC=C[C@@H](C)[C@H](NS(=O)(=O)c3ccc(C)cc3)COC(=O)[C@H](C)NC(=O)CC=C[C@H]2C)cc1 | -0.194 |
| CC(C)CON=C1C[C@@H](O)[C@@H](O)[C@@H]2[C@@H]3C(=O)N(C(C)(C)C)C(=O)[C@@H]3CC[C@@H]12 | -0.178 |
| CCOC(=O)CCN1C(=O)[C@H]2[C@H]3[C@H](O)[C@H](O)CC(=O)[C@@H]3CC[C@H]2C1=O | -0.0924 |
| CCOC(=O)[C@H](CC(C)C)NC(=O)CCC1CC(OC(=O)NCc2ccc3c(c2)OCO3)CC2(CCCC(COC(=O)NCCC(C)C)O2)O1 (some centres not stated) | -0.184 |
